# Screening results: PubChem, The Scripps Research Institute Molecular Screening Center
# An excerpt weighted towards active compounds, which were near 2.2% of everything screened.
# OPRM1-OPRD1 inv: inverse agonist of human OPRM1-OPRD1 heterodimerization. actives 0.21% (n = 340,000). inhibition, % at 9.3 µM. cell-based MOR-DOR heterodimer luminescence, inverse agonism; in the data active = inhibition above about 22%, passing the limit was not always enough;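 note: 0% = cells with DMSO and 100% = wells without cells with DMSO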
# OPRM1-OPRD1 ag: agonists of human mu-delta opioid receptor heterodimerization. actives 0.3% (n = 340,000). P35372+P41143. cells, OPRM1-OPRD1 heterodimerization, luminescence. activation, % at 9.3 µM; in the data active = activation above about 18%;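 note: 0% = vehicle-treated cells and 100% = reference agonist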
# HTR5A inv ctr: HTR5A inverse agonism, opioid heterodimer counter-screen; inhibition, % at 9.3 µM; actives 0.083% (n = 340,000); AID 504634; HTR5A cell line, luminescence; P47898; in the data active = inhibition mostly above about 23%, no sharp cut-off; inactive = mostly below about 18%;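 note: 0% = cells with DMSO and 100% = no-cell wells with DMSO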
# m5-HT2A agonist: agonists of mouse serotonin 5-HT2A receptor (HTR2A) | P35363 | CHO-K1 mHTR2A beta-arrestin complementation, luminescence; percent of 30 µM serotonin response | activation, % at 7.6 µM | actives 0.66% (n = 360,000) | AID 624169;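 active = activation above a run cutoff, the mean activation of all tested compounds plus 3 SD, cut at about 14% in these data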;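 note: 0% = plate median of compound wells and 100% = 30 µM serotonin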
# sPLA2-III inh: Blocks human group III sPLA2 activity; AID 743126; Q9NZ20; QFRET BODIPY PC-A2 liposome hydrolysis, fluorescence; inhibition, % at 12.2 µM; actives 0.56% (n = 370,000);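 active = inhibition above mean plus 3 SD of compounds lying within the high and low control bounds, cut at about 19% in these data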;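 note: 0% = median of test compound wells and 100% = no enzyme DMSO wells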
# Target sequence (Q9NZ20 whole entry, looked up): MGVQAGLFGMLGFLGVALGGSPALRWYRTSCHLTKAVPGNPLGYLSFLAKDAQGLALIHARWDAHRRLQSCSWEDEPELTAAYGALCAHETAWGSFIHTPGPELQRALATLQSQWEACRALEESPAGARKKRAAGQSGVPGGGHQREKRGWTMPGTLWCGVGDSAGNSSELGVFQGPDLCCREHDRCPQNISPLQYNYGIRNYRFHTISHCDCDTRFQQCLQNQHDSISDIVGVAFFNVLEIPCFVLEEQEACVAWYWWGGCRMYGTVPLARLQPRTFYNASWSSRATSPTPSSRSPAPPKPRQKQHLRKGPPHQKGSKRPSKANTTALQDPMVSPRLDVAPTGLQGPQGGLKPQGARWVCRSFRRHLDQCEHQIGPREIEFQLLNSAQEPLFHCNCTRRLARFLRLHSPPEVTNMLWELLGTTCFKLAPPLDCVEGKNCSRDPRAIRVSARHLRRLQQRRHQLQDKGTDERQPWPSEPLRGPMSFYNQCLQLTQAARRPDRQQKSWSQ
# HTR5A ag ctr: counter-screen for OPRM1-OPRD1 agonists: human HTR5A agonism. P47898. HTR5A agonist assay, luminescence, cell-based. activation, % at 9.3 µM. actives 0.61% (n = 340,000). AID 504692; in the data active = activation mostly above about 9.5%, no sharp cut-off; inactive = mostly below about 7.6%;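 note: 0% = cells with vehicle only and 100% = reference agonist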
# hGIII sPLA2 conf: human GIII-sPLA2 inhibition, confirmation | shares compounds with sPLA2-III inh | recombinant hGIII-sPLA2, BODIPY PC-A2 QFRET fluorescence | inhibition, % at 12.2 µM | actives 34% (n = 2,000) | AID 743280;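 active = mean inhibition across triplicates above the hit cutoff set in the earlier primary screen, cut at about 19% in these data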;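 note: 0% = enzyme with DMSO and 100% = DMSO wells lacking enzyme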
# BODIPY interf: optically interferes with 535nm fluorescence in sPLA2 counter-screen | AID 743282 | shares compounds with sPLA2-III inh | actives 8.5% (n = 2,000) | inhibition, % at 12.2 µM | BODIPY FL product fluorescence interference, QFRET;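 active = average inhibition above the solvent-only control mean plus 3 SD, cut at about 6% in these data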;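 note: 0% = DMSO with substrate plus product and 100% = DMSO with substrate alone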
# 535nm interf DR: interferes with 535nm fluorescence in dose response counter-screen. shares compounds with sPLA2-III inh. BODIPY FL product fluorescence interference, cell-free. IC50, µM. 240 tested, under 10 active. AID 743455;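 active = IC50 at or below 10 µM; inactive = IC50 above 10 µM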
# * = called active by the depositor; / = no result shown.
SMILES,OPRM1-OPRD1 inv,OPRM1-OPRD1 ag,HTR5A inv ctr,m5-HT2A agonist,sPLA2-III inh,HTR5A ag ctr,hGIII sPLA2 conf,BODIPY interf,others
O=C(O)CCN1C(=O)c2ccccc2Sc2ncccc21,10,-2,-1,-1,23*,0,0,-2,
c1nc(NCC2CC2)c2cc(-c3ccc4c(c3)OCO4)ccc2n1,/,/,/,/,-15,/,/,/,
Cc1ccc(C=Nn2c(-c3n[nH]c4c3CCC4)n[nH]c2=S)o1,/,/,/,/,21*,/,16,-1,
O=C(O)c1cc(O)ccc1N=Nc1ccccc1,20,-4,-3,-1,20*,1,-2,-4,
CN(C)c1ccc(NC(=O)Nc2nc(C(N)C3CCCCC3)cs2)cc1 (stereo not given),/,/,/,-1,20*,/,23*,-7,
CC1(C)OC(=O)C2=C(CC(CCc3ccccc3)OC2c2cccc(C(F)(F)F)c2)O1 (stereo not given),/,/,/,/,-1,/,/,/,
O=C1CCC[C@H]2[C@@H](Cc3ccccc3)[C@@H](O)CC[C@]23CCCN13,/,/,/,/,2,/,/,/,
COc1ccc(-c2nnc(SCC(=O)NN=Cc3c(O)ccc4ccccc34)n2-c2ccc(OC)cc2)cc1,/,/,/,/,16,/,/,/,
CN(C)C(=O)CN1c2cccc3cccc(c23)S1(=O)=O,8,-2,-25,4,-2,7,/,/,
O=C1NCCN1CCN1CCC(c2cn(-c3ccc(F)cc3)c3ccc(Cl)cc23)CC1,/,/,/,/,-18,/,/,/,
COc1ccc(/C=C/C(=O)NC(=S)NNC(=O)c2cc(OC)c(OC)c(OC)c2)cc1OC,/,/,/,-5,5,/,/,/,
COc1ccc(-n2c(COc3ccccc3)n[nH]c2=S)cc1,7,-1,0,1,21*,0,23*,2,
CC(C)N1CCCCC(NC(=O)c2ccccc2)C1=O (stereo not given),/,/,/,/,22*,/,0,-5,
COC(=O)C1CC(=O)c2sccc2C1 (stereo not given),8,-1,-34,0,20*,-4,0,-4,
COc1cccc(-c2nc(NCc3ccccc3)c3ccccc3n2)c1O,-16,3,-30,-2,-5,8,/,/,
NNc1nc2c(Cl)c(Cl)ccc2s1,-3,1,-14,1,24*,-2,19,13*,
O=C1c2c(O)ccc(O)c2C(=O)c2c(NCCNCCO)ccc(NCCNCCO)c21,2,0,22,-3,35*,-6,40*,-21,535nm interf DR=>122
CC(C)CNC(=S)NC(=O)c1csc([N+](=O)[O-])c1,-19,4,14,-2,12,-5,/,/,
Oc1c(C(Nc2nccs2)c2ccc(C(F)(F)F)cc2)ccc2cccnc12 (stereo not given),-31,6,7,-6,40*,1,23*,-1,
CN1CC(O)([C@H](Cc2ccccc2)NC(=O)OC(C)(C)C)OCC1C(=O)NCc1cccc2ccccc12 (stereo not given in full),/,/,/,/,-12,/,/,/,
Cc1ccc(S(=O)(=O)N2c3ccc(F)cc3C[C@H]2CSc2ccccc2)cc1,/,/,/,/,-1,/,/,/,
C=CCN(CC#CC1=CCCCC1)Cc1ccccc1,/,/,/,/,10,/,/,/,
O=C(NCc1ccc(Cl)cc1)C(=O)NCC(c1ccco1)N1CCOCC1 (stereo not given),-22,4,7,-4,20*,3,0,-16,
O=C(NNc1nc(-c2ccc(Cl)cc2)cs1)c1ccco1,3,-1,-4,0,45*,1,38*,11*,
COc1cc2cc(NC(C)=O)cc(NCc3ccccc3)c2cc1OC,-10,2,-6,2,21*,2,19,-2,
SMILES,OPRM1-OPRD1 inv,OPRM1-OPRD1 ag,HTR5A inv ctr,m5-HT2A agonist,sPLA2-III inh,HTR5A ag ctr,hGIII sPLA2 conf,BODIPY interf,others
CCCCC(=O)Nc1ccc(C(=O)NNC(=S)NC(=O)c2cccs2)cc1,11,-2,-8,-1,24*,3,28*,-28,535nm interf DR=>122
CCCC[n+]1c2ccccc2cc2ccccc21,5,-1,15,0,40*,-4,52*,-7,535nm interf DR=>122
Cc1nn(C)c(C)c1/C=N/NC(=O)c1csc2ccccc12,/,/,/,/,1,/,/,/,
CCCCNC(=O)CCn1c(=O)c2ccccc2n(CC(=O)NCCc2ccc(OC)c(OC)c2)c1=O,7,-1,-9,4,21*,-1,-7,-15,
NC(=O)c1ccc(NCCc2cccs2)cc1,/,/,/,-3,0,/,/,/,
O=C(Nc1ccccc1)Oc1ccccc1N1CCOCC1,-4,1,8,1,-1,7,/,/,
S=C(NCC1CCCCC1)Nc1cccnc1,-4,1,-14,1,23*,2,6,-6,
COc1cccc(Sc2ccccc2CN(C)C)c1,8,-2,21,-3,20*,5,-3,-19,
CCOC(=O)[C@]12CCCC3=C1N(CCC3)C(=O)[C@@H](CC(=O)N1CCOCC1)C2,/,/,/,/,5,/,/,/,
COc1ccc(C2C(C#N)=C(N)OC3=C2C(=O)CC(C)(C)C3)cc1Cn1nc(C)c([N+](=O)[O-])c1C (stereo not given),5,-1,17,1,3,-2,/,/,
O=c1[nH]n(Cc2ccccc2)c2ccccc12,5,-1,2,1,20*,0,7,-3,
CCOC(=O)[C@@]12CCCC=C1N(CCc1ccc(Cl)cc1)C(=O)[C@H]2CC(=O)NCc1cccc2ccccc12,/,/,/,/,-15,/,/,/,
OCCCN1CCC2(CCC(c3ccccc3)CC2)C1 (stereo not given),/,/,/,/,0,/,/,/,
FC(F)(F)c1ccccc1CN1CCCc2nc(-c3ccccc3)ccc21,/,/,/,/,27*,/,6,-1,
CCc1ccc(N2CN(Cc3cccnc3)CNC2=S)cc1,13,-2,18,0,15,0,/,/,
N#Cc1nc(Nc2cc(F)cc(F)c2)c2ncn(CC(F)F)c2n1,-27,5,-12,0,1,4,/,/,
CCOc1cc(NC(=S)NCc2ccco2)c(OCC)cc1NC(=O)CC(C)C,14,-3,2,3,20*,0,11,-4,
C[C@H](O)[C@@H]1CN2CCc3c([nH]c4c(-c5ccc6c(c5)OCO6)cccc34)[C@@H]2C[C@@H]1N(C)C(=O)c1ccccc1F,/,/,/,/,-13,/,/,/,
